Test results published in PubChem BioAssay.
Activity calls are given as the source filed them. Unless noted, no rule for the calls is given here.

How the values were obtained:
[1] = tested on: Wnt5a (protein binding on small-molecule microarray); assay: small molecules binding Wnt5a protein – biophysical, small-molecule microarray, 635/667 nm fluorescence, primary screen (AID 1142); details: 635 nm fluorescence, higher = more signal;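 also: fluorescence read at 667 nm with signal to noise per printed feature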
[2] = ATP-based viability of Huh7 replicon cells – cell-based, CellTiter-Glo luminescence, basal, 48 h, cytotoxicity control for HCV replication inhibitor project, primary screen (AID 1143); details: higher = more signal, called active from +8 up or from −8 down;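 also: Huh7 hepatoma cells carrying a hepatitis C replication reporter with no stimulus; test concentration not given here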
[3] = Pseudomonas biofilm growth suppression – PAO1 strain, BacTiter-Glo luminescence, LB-PBS, primary screen (AID 1144); details: P. aeruginosa PAO1 biofilm, 12 h, higher = more signal
[4] = basal CRE-LacZ reporter activity in PC12 – cell-based, unstimulated, primary screen (AID 1145); details: no forskolin, luminescence, 4.5 h, higher = more signal, called active from +8 up or from −8 down
[5] = forskolin-driven CRE-LacZ activity in PC12 – cell-based, CRE-LacZ reporter, forskolin-stimulated, primary screen (AID 1146); details: luminescence, 4.5 h, higher = more signal, called active from +8 up or from −8 down;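 also: PC12 cells with 6xCRE LacZ reporter stimulated by forskolin 10 µM; beta-galactosidase reporter signal reflecting CREB driven transcription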
[6] = target: Streptavidin (Streptomyces avidinii) (UniProt P22629); assay: compounds binding control protein streptavidin – biophysical, small-molecule microarray, 635/667 nm fluorescence, artefact control for SMM compound annotation, primary screen (AID 1147); details: higher = more signal;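 also: signal reflects streptavidin binding to arrayed compounds as a control protein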
[7] = probe aInhba binding on compound microarray – biochemical, small-molecule microarray, 635/667 nm fluorescence, primary screen (AID 1148); details: higher = more signal;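 also: score merges 667nm spot fluorescence with signal-to-noise for antibody binding to printed compounds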
Torsin-1A (Homo sapiens) [8] = target: Torsin-1A (Homo sapiens) (UniProt O14656); assay: TOR1A wild-type binding on microarray – cell lysate, small-molecule microarray, lysate, 635/667 nm, primary screen (AID 1149); details: COS7 hTOR1A-WT lysate, 635 nm fluorescence, higher = more signal
Torsin-1A (Homo sapiens) [9] = target: Torsin-1A (Homo sapiens) (UniProt O14656); assay: torsin A mutant lysate binding on microarrays – cell lysate, small-molecule microarray, COS7 lysate, 635/667 nm fluorescence, primary screen (AID 1150); details: COS7 hTOR1A mutant lysate, 635 nm fluorescence, higher = more signal;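 also: score pools 667 nm emission and signal to noise measuring lysate protein binding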
[10] = tested on: Sonic hedgehog protein (Shh); assay: Sonic hedgehog microarray binding compounds – biochemical, small-molecule microarray, 635/667 nm fluorescence, primary screen (AID 1151); details: 635 nm fluorescence, higher = more signal;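 also: Shh protein binding to compounds spotted on small-molecule microarray slides; score combines spot fluorescence intensity with signal-to-noise across triplicate slides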
[11] = optical density shifts of acrAB sulA E. coli – strain DRC41, OD650, 48 h, E. coli filamentation inducer project, primary screen (AID 1152); details: higher = more signal, called active from +8 up or from −8 down;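 also: E. coli MC1000 strain DRC41 lacking acrAB efflux pump and sulA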
[12] = probe aLefty1 binding on compound microarray – biochemical, small-molecule microarray, 635/667 nm fluorescence, primary screen (AID 1153); details: higher = more signal;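 also: score merges spot fluorescence with signal-to-noise ratio from the scanned slide images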
[13] = plasmodial surface anion channel blockers, osmotic lysis – cell-based, P. falciparum Indochina, OD700, 1 h, primary screen (AID 1154); details: P. falciparum Indochina infected RBC osmotic lysis, higher = more signal, called active from +8 up or from −8 down
[14] = plasmodial surface anion channel blockers, osmotic lysis – cell-based, P. falciparum Indochina, OD700, 2 h, primary screen (AID 1155);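 also: lysis reports solute entry through the parasite surface anion channel PSAC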; details: P. falciparum Indochina infected erythrocytes, higher = more signal, called active from +8 up or from −8 down
[15] = changes in parasitized red cell lysis, either direction – P. falciparum Indochina, OD700, 3 h, PSAC antagonist project, primary screen (AID 1156); details: P. falciparum-infected erythrocytes, osmotic lysis, higher = more signal, called active from +8 up or from −8 down
[16] = plasmodial surface anion channel blockers, osmotic lysis – cell-based, P. falciparum Indochina, OD700, 18 h, primary screen (AID 1157); details: P. falciparum Indochina infected erythrocytes, osmotic lysis OD700, 18 h; higher = more signal, called active from +8 up or from −8 down
[17] = S6 kinase pathway phospho-S6 level changes – cell-based, A549, cytoblot, luminescence, serum-stimulated, primary screen (AID 1158); details: 5 h, higher = more signal;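 also: serum-stimulated A549 lung adenocarcinoma cells; signal is phosphorylated S6 detected by cytoblot immunostaining with HRP secondary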
[18] = target: NADPH oxidase 2 (Homo sapiens) (UniProt P04839); assay: compounds shifting NOX2 Amplex Red fluorescence – cell-based, HEK293-NOX2, PMA-stimulated, NOX inhibitor project, primary screen (AID 1159); details: 45 min, higher = more signal, called active from +8 up or from −8 down; also: test concentration not given here
[19] = target: NADPH oxidase 4 (Homo sapiens) (UniProt Q9NPH5); assay: compounds shifting NOX4 Amplex Red fluorescence – cell-based, HEK293-NOX4, tetracycline-induced, NOX inhibitor project, primary screen (AID 1160); details: HEK293-NOX4, Amplex Red H2O2 fluorescence, 45 min; higher = more signal, called active from +8 up or from −8 down
[20] = target: NADPH oxidase 5 (Homo sapiens) (UniProt Q96PH1); assay: compounds shifting NOX5 Amplex Red fluorescence – cell-based, HEK293-NOX5, NOX inhibitor project, primary screen (AID 1161); details: HEK293-NOX5, ionomycin, 45 min, higher = more signal
Sequence of NADPH oxidase 5 (Homo sapiens) (Q96PH1 whole entry, looked up): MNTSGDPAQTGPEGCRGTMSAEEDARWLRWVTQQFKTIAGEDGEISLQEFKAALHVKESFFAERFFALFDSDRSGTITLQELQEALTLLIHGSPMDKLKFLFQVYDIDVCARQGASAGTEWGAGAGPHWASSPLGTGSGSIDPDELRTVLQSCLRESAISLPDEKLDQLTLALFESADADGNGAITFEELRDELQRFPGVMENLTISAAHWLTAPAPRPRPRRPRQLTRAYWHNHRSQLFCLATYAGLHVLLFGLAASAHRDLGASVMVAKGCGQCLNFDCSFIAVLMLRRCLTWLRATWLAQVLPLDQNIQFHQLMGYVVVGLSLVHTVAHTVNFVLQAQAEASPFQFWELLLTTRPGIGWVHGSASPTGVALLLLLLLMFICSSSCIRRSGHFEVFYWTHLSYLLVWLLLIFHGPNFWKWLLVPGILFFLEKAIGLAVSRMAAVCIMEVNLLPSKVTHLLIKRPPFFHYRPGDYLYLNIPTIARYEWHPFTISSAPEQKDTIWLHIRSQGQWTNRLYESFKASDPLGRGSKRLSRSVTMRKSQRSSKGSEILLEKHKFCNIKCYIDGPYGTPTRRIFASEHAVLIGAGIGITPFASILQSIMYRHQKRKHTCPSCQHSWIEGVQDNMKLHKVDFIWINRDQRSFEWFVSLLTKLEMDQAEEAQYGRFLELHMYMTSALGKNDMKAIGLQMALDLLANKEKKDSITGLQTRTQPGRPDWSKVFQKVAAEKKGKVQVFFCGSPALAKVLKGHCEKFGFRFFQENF

Sequence of NADPH oxidase 4 (Homo sapiens) (Q9NPH5 whole entry, looked up): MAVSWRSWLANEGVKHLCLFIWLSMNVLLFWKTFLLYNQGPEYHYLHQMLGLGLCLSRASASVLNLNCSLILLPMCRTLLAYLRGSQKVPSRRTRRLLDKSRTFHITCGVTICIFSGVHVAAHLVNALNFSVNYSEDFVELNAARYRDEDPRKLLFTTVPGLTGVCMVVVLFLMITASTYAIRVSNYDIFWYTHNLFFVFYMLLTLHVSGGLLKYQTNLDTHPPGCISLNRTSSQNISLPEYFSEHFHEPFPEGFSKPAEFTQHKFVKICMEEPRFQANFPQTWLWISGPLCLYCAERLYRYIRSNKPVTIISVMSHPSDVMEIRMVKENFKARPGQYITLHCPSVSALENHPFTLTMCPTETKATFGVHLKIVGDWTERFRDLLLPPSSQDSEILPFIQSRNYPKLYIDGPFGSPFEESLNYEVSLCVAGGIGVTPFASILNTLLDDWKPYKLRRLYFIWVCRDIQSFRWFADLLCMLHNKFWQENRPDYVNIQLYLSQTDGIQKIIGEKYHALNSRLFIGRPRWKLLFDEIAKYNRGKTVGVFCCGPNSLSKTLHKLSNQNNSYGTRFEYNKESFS
Sequence of Torsin-1A (Homo sapiens) (O14656 whole entry, looked up): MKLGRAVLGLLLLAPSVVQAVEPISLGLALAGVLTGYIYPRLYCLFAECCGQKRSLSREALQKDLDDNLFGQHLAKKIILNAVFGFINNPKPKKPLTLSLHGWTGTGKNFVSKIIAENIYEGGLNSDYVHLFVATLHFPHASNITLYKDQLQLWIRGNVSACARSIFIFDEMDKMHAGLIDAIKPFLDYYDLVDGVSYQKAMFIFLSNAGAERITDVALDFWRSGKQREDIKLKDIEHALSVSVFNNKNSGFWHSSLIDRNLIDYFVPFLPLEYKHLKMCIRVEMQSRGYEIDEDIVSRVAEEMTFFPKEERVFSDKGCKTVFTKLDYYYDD
Sequence of Streptavidin (Streptomyces avidinii) (P22629 whole entry, looked up): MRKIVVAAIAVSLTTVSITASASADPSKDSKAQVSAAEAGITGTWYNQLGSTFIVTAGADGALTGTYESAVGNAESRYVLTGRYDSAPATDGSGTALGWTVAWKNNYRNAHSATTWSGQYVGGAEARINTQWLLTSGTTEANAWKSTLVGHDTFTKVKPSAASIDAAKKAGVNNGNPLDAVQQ
Sequence of NADPH oxidase 2 (Homo sapiens) (P04839 whole entry, looked up): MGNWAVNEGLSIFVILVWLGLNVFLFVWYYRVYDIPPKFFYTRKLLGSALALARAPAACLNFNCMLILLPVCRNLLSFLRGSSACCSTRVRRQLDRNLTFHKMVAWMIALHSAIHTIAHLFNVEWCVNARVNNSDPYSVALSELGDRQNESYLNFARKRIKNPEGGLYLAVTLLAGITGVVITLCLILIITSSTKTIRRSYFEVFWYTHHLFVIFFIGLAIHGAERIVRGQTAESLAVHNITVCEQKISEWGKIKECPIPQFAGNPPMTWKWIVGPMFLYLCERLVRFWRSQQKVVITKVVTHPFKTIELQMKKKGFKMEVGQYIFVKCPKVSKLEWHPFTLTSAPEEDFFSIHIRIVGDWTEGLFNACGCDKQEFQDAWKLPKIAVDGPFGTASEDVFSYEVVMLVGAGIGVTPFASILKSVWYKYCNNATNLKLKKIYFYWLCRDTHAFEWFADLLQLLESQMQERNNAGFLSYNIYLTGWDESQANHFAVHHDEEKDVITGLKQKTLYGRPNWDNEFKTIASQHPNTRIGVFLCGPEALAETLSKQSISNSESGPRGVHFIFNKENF

| Structure (SMILES) | composite z-score [1] | z-score [2] | z-score [3] | z-score [4] | z-score [5] | composite z-score [6] | composite z-score [7] | composite z-score (Torsin-1A (Homo sapiens) [8]) | composite z-score (Torsin-1A (Homo sapiens) [9]) | composite z-score [10] | z-score [11] | composite z-score [12] | z-score [13] | z-score [14] | z-score [15] | z-score [16] | z-score [17] | z-score [18] | z-score [19] | z-score [20] |
| --- | --- | --- | --- | --- | --- | --- | --- | --- | --- | --- | --- | --- | --- | --- | --- | --- | --- | --- | --- | --- |
| CCOC(=O)C[C@H]1[C@H](OC(=O)c2ccccc2-c2ccccc2)[C@@H](NC(=O)C2CCCCC2)c2cc(OCCCO)ccc2N1C(=O)c1ccc2ccccc2n1 | 0.243 | -0.911 (inactive) | 0.507 (inactive) | 4.83 (inactive) | 1.51 (inactive) | 0.155 | 0.222 | 0.237 | 0.133 | 0.897 | -0.899 (inactive) | -0.167 | 3.85 (inactive) | 0.192 (inactive) | -0.192 (inactive) | 0.255 (inactive) | -0.342 | 0.618 (inactive) | 1.23 (inactive) | 2.62 |
| C=CCC(OC(C)=O)[C@@H]1[C@@H](N(Cc2ccc(-c3ccccc3)cc2)C(=O)c2cccc3ccccc23)c2cc(OCCCO)ccc2N1C(=O)Cc1ccc(OC)cc1 (stereo not given in full) | 0.0948 | -1.62 (inactive) | 0.0108 (inactive) | 0.498 (inactive) | -0.117 (inactive) | 0.0251 | -0.0346 | -0.476 | 0.127 | 0.586 | -1.17 (inactive) | 0.568 | 0.53 (inactive) | 0.525 (inactive) | 0.375 (inactive) | 0.211 (inactive) | -0.0451 | -0.248 (inactive) | -0.0822 (inactive) | -2.28 |
| CCCCC(O)C1C=CC2C(=O)N(c3ccccc3)C(=O)C2N1Nc1ccc(C#N)cc1 (stereo not given) | -0.0416 | 0.739 (inactive) | -1.25 (inactive) | 0.632 (inactive) | 0.719 (inactive) | 0.718 | 0.545 | 0.242 | 0.179 | -0.492 | -0.964 (inactive) | 0.598 | 16.7 (active) | 2.94 (inactive) | 2.36 (inactive) | 1.39 (inactive) | -0.809 | -0.444 (inactive) | -4.26 (inactive) | -1.98 |
| COC(=O)c1cccc([C@H]2OC(=CC(=O)OC(C)C)C[C@@H](c3cccc(C(=O)OC)c3)O2)c1 | 1.19 | -2.17 (inactive) | 0.111 (inactive) | 1.26 (inactive) | 1.05 (inactive) | 1.21 | 0.0649 | 1.64 | 1.53 | 1 | -0.576 (inactive) | 0.635 | 18.5 (active) | 3.17 (inactive) | 0.487 (inactive) | 0.683 (inactive) | 0.0055 | -0.679 (inactive) | -1.6 (inactive) | -2.04 |
| CN1C(=O)[C@@H]2[C@@H](CC(COc3ccccc3)=C3[C@@H](CCc4ccccc4)OB(O)C[C@@H]32)C1=O | 0.0305 | -0.706 (inactive) | 0.32 (inactive) | 1.76 (inactive) | 0.89 (inactive) | -0.156 | -0.128 | 0.179 | 0.0191 | 0.394 | -0.759 (inactive) | -0.191 | 4.5 (inactive) | 0.626 (inactive) | -0.488 (inactive) | 0.133 (inactive) | -0.202 | 0.693 (inactive) | 0.41 (inactive) | 0.82 |
| Cc1ccc(S[C@]2(C(=O)NCCCN(C)C)CC(=O)N(Cc3ccccc3C(F)(F)F)[C@@H]2c2ccc(CO)cc2I)cc1 | -0.379 | -1.13 (inactive) | 0.323 (inactive) | -0.464 (inactive) | 1.66 (inactive) | -0.493 | 0.189 | 0.22 | -0.144 | -0.117 | -0.527 (inactive) | -0.629 | 3.14 (inactive) | 0.684 (inactive) | 0.32 (inactive) | 0.377 (inactive) | -0.579 | -0.632 (inactive) | -1.08 (inactive) | 1.96 |
| COc1ccc([Si](C)(C)[C@H]2[C@H](CC(=O)N3Cc4ccccc4C[C@H]3CO)O[C@@]3(C(=O)N(C)c4ccccc43)[C@@H]2C)cc1 | 0.26 | -7.33 (inactive) | 0.458 (inactive) | 5.61 (inactive) | -1.92 (inactive) | 0.783 | 0.0342 | 1.28 | 1.91 | 2.07 | -0.614 (inactive) | 0.384 | 13.2 (active) | 1.16 (inactive) | 2.37 (inactive) | -0.925 (inactive) | 0.867 | -3.27 (inactive) | -1.45 (inactive) | -1.91 |
| CO[C@H]1O[C@H](CO)[C@@H](OC(=O)Nc2ccccc2-c2ccccc2)[C@H](OC(=O)Nc2ccccc2)[C@H]1OC(=O)Nc1ccccc1 | 1.32 | -3.8 (inactive) | -0.589 (inactive) | -0.254 (inactive) | -2.07 (inactive) | 0.29 | 0.122 | 0.616 | 1.6 | 1.1 | 0.299 (inactive) | 0.0405 | 2.62 (inactive) | 0.772 (inactive) | 0.375 (inactive) | 0.521 (inactive) | 0.144 | -1.62 (inactive) | -1.72 (inactive) | -1.4 |
| COCCOC(=O)N1C(=O)[C@@]2(c3cc(C#CCCO)ccc31)[C@H](c1ccccc1OCCO)N1[C@H](c3ccccc3)[C@H](c3ccccc3)OC(=O)[C@H]1[C@@H]2C(N)=O | 0.536 | -4.33 (inactive) | -0.441 (inactive) | 0.0653 (inactive) | 18.6 (active) | 0.508 | -0.226 | -0.0615 | 0.172 | 1.97 | 1.46 (inactive) | -0.278 | 20.3 (active) | 4.04 (inactive) | 0.633 (inactive) | 0.934 (inactive) | 0.868 | 1.81 (inactive) | 0.552 (inactive) | -0.302 |
